The results in this text go back to PubChem BioAssay (NCI).

Among the test systems are NCI-H23 lung; NCI-H226 lung; NCI-H322M lung; NCI-H460 lung; HOP-92 NSCLC; NCI-H522 lung; A549/ATCC NSCLC; 786-0 renal; COLO 205 colon; DU-145 prostate; K-562 leukemia; MALME-3M melanoma; MDA-MB-231 breast; RXF 393 renal; SF-268 CNS; SF-295 CNS; SF-539 CNS; UACC-257 melanoma; M14 melanoma; HOP-62 NSCLC.
Experiment in all cases: NCI-60 one-dose screen, 48 h (100 = growth as untreated, 0 = no growth, -100 = all killed)
Conditions in all cases: 10 µM unless noted

Where “and” joins values, the source holds several entries; their conditions need not be identical. Equal values may be shown once. About 83,000 compounds went through this panel and 20% of them were active in at least one assay; those are over-represented in the sample as a whole.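 Compound tested at a single concentration for 48 hours in 96-well plates; a percent growth value below 10 was scored as active.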 Calls of active or inactive are those of the source.

On to `O=[N+]([O-])c1cc(Cl)c(Cl)cc1Cl`, for which the growth was 105% (inactive) and 107% (inactive) in the experiment on NCI-H23 lung; 114% (inactive) and 108% (inactive) in the experiment with NCI-H226 lung; 116% (inactive) and 123% (inactive) with NCI-H322M lung; 110% (inactive) and 108% (inactive) in the experiment on NCI-H460 lung; 110% (inactive) in the experiment on HOP-92 NSCLC; 134% (inactive) and 110% (inactive) in the experiment with NCI-H522 lung. Besides, the growth with A549/ATCC NSCLC is 88.7% (inactive) and 111% (inactive); with 786-0 renal, 111% (inactive) and 112% (inactive); in the experiment with COLO 205 colon, 117% (inactive) and 106% (inactive); in the experiment on DU-145 prostate, 111% (inactive) and 121% (inactive); with K-562 leukemia, 114% (inactive) and 110% (inactive); with MALME-3M melanoma it was 115% (inactive) and 126% (inactive). Also, the growth with MDA-MB-231 breast was 99.7% (inactive) and 124% (inactive); with RXF 393 renal, 142% (inactive) and 111% (inactive); with SF-268 CNS, 105% (inactive) and 114% (inactive); in the experiment on SF-295 CNS, 97.8% (inactive) and 112% (inactive); in the experiment with SF-539 CNS, 82.4% (inactive) and 102% (inactive); in the experiment on UACC-257 melanoma, 80.1% (inactive) and 111% (inactive). Moreover, the growth in the experiment with M14 melanoma was 102% (inactive) and 114% (inactive).

On to `CCCN1C(=O)NC(=O)C(CC)(N2C(=O)c3c(F)c(F)c(F)c(F)c3C2=O)C1=O` (stereo not drawn), for which the growth was -52.1% (active) in the experiment on NCI-H23 lung; 27.4% (inactive) in the experiment with NCI-H226 lung; -57.7% (active) with NCI-H322M lung; -81% (active) with NCI-H460 lung; -50.5% (active) in the experiment with HOP-92 NSCLC; -82.3% (active) in the experiment on NCI-H522 lung. Moreover, the growth was -64.7% (active) in the experiment on A549/ATCC NSCLC; -58.5% (active) in the experiment with 786-0 renal; -81.9% (active) with COLO 205 colon; -98.9% (active) in the experiment with DU-145 prostate; -81.7% (active) with K-562 leukemia; -71.1% (active) in the experiment with MALME-3M melanoma. For the same compound, the growth with MDA-MB-231 breast is -78.7% (active); in the experiment with RXF 393 renal, -95.1% (active); with SF-268 CNS, -82.5% (active); with SF-295 CNS, -68.6% (active); with SF-539 CNS, -96.7% (active); in the experiment with UACC-257 melanoma, -83.3% (active). For the same compound, the growth in the experiment on M14 melanoma is -64.7% (active).

For `Cc1ccc(N2CCN(CCC#N)CC2)cc1`, the growth in the experiment on NCI-H23 lung was 100% (inactive); with NCI-H226 lung, 92.1% (inactive); in the experiment with NCI-H322M lung, 75.2% (inactive); in the experiment on NCI-H460 lung, 97.7% (inactive); in the experiment with HOP-92 NSCLC it was 98.4% (inactive); in the experiment on NCI-H522 lung, 84.6% (inactive). Moreover, the growth with A549/ATCC NSCLC was 88.5% (inactive); in the experiment with 786-0 renal, 100% (inactive); with COLO 205 colon, 93.7% (inactive); with DU-145 prostate, 101% (inactive); in the experiment on K-562 leukemia, 110% (inactive); in the experiment with MALME-3M melanoma, 70.1% (inactive). Moreover, the growth in the experiment with MDA-MB-231 breast was 107% (inactive); with RXF 393 renal, 88% (inactive); in the experiment on SF-268 CNS it was 105% (inactive); in the experiment with SF-295 CNS, 105% (inactive); in the experiment on SF-539 CNS, 79.1% (inactive); with UACC-257 melanoma, 84.5% (inactive).

As to `CN1CCc2cc3c(cc2C1O)OCO3` (stereo not drawn), the growth with NCI-H23 lung was 109% (inactive); in the experiment with NCI-H226 lung it was 36% (inactive) and 105% (inactive); with NCI-H322M lung, 127% (inactive) and 98.7% (inactive); in the experiment on HOP-62 NSCLC, 103% (inactive) and 99.1% (inactive); in the experiment on NCI-H460 lung, -48.6% (active) and 107% (inactive); with A549/ATCC NSCLC, 96.2% (inactive) and 106% (inactive). The growth was 100% (inactive) and 91.9% (inactive) in the experiment with 786-0 renal; 92.9% (inactive) and 111% (inactive) in the experiment with COLO 205 colon; 101% (inactive) and 103% (inactive) in the experiment on DU-145 prostate; 96.7% (inactive) in the experiment with K-562 leukemia; 31% (inactive) and 88.7% (inactive) with MALME-3M melanoma; 97.6% (inactive) and 111% (inactive) in the experiment on MDA-MB-231 breast. The growth with RXF 393 renal is 87.8% (inactive) and 114% (inactive); with SF-268 CNS, 83.2% (inactive) and 101% (inactive); in the experiment on SF-295 CNS it was 86.7% (inactive) and 94.8% (inactive); with SF-539 CNS it was 33.5% (inactive) and 93% (inactive); in the experiment with UACC-257 melanoma, 99.2% (inactive) and 111% (inactive); in the experiment with M14 melanoma, 102% (inactive) and 99% (inactive).

`C[N+]12CCC34C5=CC(=O)C(=O)C=C5[N+]5(C)C(=O)CC6OCC=C(C1)C(CC32)C6C45` (stereo not drawn): the growth is 117% (inactive) in the experiment on NCI-H23 lung; 98.6% (inactive) with NCI-H226 lung; 98.5% (inactive) with NCI-H322M lung; 102% (inactive) in the experiment on HOP-62 NSCLC; 105% (inactive) with NCI-H460 lung; 106% (inactive) with A549/ATCC NSCLC. The growth in the experiment on 786-0 renal is 112% (inactive); in the experiment with COLO 205 colon, 101% (inactive); in the experiment on DU-145 prostate, 102% (inactive); with K-562 leukemia, 97.6% (inactive); with MALME-3M melanoma, 99.4% (inactive); in the experiment on MDA-MB-231 breast, 97.6% (inactive). Further, the growth was 93.1% (inactive) in the experiment on RXF 393 renal; 111% (inactive) in the experiment with SF-268 CNS; 93% (inactive) in the experiment on SF-295 CNS; 97.5% (inactive) in the experiment on SF-539 CNS; 113% (inactive) in the experiment on UACC-257 melanoma; 118% (inactive) in the experiment with M14 melanoma.

Turning to `CCCn1cc2c3c(cccc31)[C@H]1C[C@@H](C)CN(C)[C@@H]1C2`, the growth in the experiment with NCI-H23 lung was 77% (inactive); in the experiment on NCI-H226 lung it was 93.4% (inactive); in the experiment with NCI-H322M lung, 89.4% (inactive); in the experiment with HOP-62 NSCLC it was 86.4% (inactive); in the experiment with NCI-H460 lung it was 95.7% (inactive); in the experiment with HOP-92 NSCLC, 29.7% (inactive). For the same compound, the growth with A549/ATCC NSCLC was 96% (inactive); in the experiment with 786-0 renal, 81.7% (inactive); in the experiment on DU-145 prostate it was 99.8% (inactive); in the experiment on MDA-MB-231 breast, 78.3% (inactive); in the experiment with RXF 393 renal, 86.6% (inactive); in the experiment with SF-268 CNS it was 94.8% (inactive). In addition, the growth is 85.1% (inactive) in the experiment on SF-539 CNS, 78.6% (inactive) in the experiment on UACC-257 melanoma and 89.3% (inactive) in the experiment on M14 melanoma.

`O=Cc1cn(Cc2ccccc2)c2ccccc12`: the growth in the experiment with NCI-H23 lung is 80.1% (inactive); in the experiment on NCI-H226 lung, 28.2% (inactive); with NCI-H322M lung, 86% (inactive); with NCI-H460 lung it was 20.9% (inactive); in the experiment with HOP-92 NSCLC it was 74.4% (inactive); in the experiment on NCI-H522 lung it was 121% (inactive). The growth in the experiment with A549/ATCC NSCLC is 76.6% (inactive); in the experiment with 786-0 renal, 87.6% (inactive); with COLO 205 colon it was 15.4% (inactive); in the experiment with DU-145 prostate it was 108% (inactive); with K-562 leukemia it was 53.3% (inactive); in the experiment with MALME-3M melanoma, 127% (inactive). Further, the growth is 92.7% (inactive) with MDA-MB-231 breast; 67.6% (inactive) with RXF 393 renal; 104% (inactive) with SF-268 CNS; 99.5% (inactive) in the experiment on SF-295 CNS; 95.1% (inactive) in the experiment with SF-539 CNS; 37.8% (inactive) in the experiment on UACC-257 melanoma.

With `COC12CC3(C)C(C4=CC(=O)OC4)CCC3(O)C3CCC4=CC(=O)CCC4(CO1)C32` (stereo not drawn), the growth with NCI-H23 lung was 99% (inactive); in the experiment on NCI-H226 lung it was 101% (inactive); with NCI-H322M lung, 83% (inactive); in the experiment on NCI-H460 lung it was 113% (inactive); in the experiment with HOP-92 NSCLC it was 76.8% (inactive); in the experiment on NCI-H522 lung it was 14.7% (inactive). Further, the growth was 98.8% (inactive) in the experiment on A549/ATCC NSCLC; 94.5% (inactive) with 786-0 renal; 116% (inactive) with COLO 205 colon; 117% (inactive) with DU-145 prostate; 106% (inactive) in the experiment with K-562 leukemia; 77.1% (inactive) in the experiment with MALME-3M melanoma. For the same compound, the growth in the experiment on MDA-MB-231 breast was 110% (inactive); in the experiment on RXF 393 renal, 112% (inactive); in the experiment on SF-268 CNS, 109% (inactive); in the experiment with SF-295 CNS, 90.6% (inactive); in the experiment with SF-539 CNS, 111% (inactive); in the experiment with UACC-257 melanoma, 100% (inactive).
